# Inconclusive results are not listed. Where a call stands in place of a potency, no number is given. A number with no mark means an inactive call. The source made the active and inactive calls. Calls come from the whole dose curve; as a rule, active = well fitted inhibition curve with a large enough effect; inconclusive = small, poorly fitted or top-dose-only effect; inactive = no such curve, though single readings can be large or run the other way.
# Tests used:
# [1] = test system: Zika virus NS2B-NS3 protease (unlinked complex); experiment: Primary screen GU Rhodamine qHTS for Zika virus inhibitors: Unlinked NS2B-NS3 protease assay (AID 1347159); conditions: Recombinant ZIKV NS2B-NS3 protease, Rhodamine110 substrate fluorescence; series mostly up to 107 µM; note: nearly all actives have a fitted effect of over 60% in size
# Outline: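 In dose–response format, inhibition of unlinked protease (25 nM) was measured with 1.5 microM bis-peptide Rhodamine110 substrate. Aprotinin served as the intraplate control.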
# [2] = test system: Zika virus NS2B-NS3 protease (linked construct); experiment: Primary screen NINDS Rhodamine qHTS for Zika virus inhibitors (AID 1347160); conditions: purified NS2B-NS3 protease, Rhodamine110 substrate fluorescence; series mostly up to 57.1 µM; note: nearly all actives have a fitted effect of over 55% in size
# Outline: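 Each compound, titrated, sat 15 min with 25 nM linked protease before 1.5 microM Rhodamine110 substrate went in. Fluorescence gain over the next 15 min, in pH 8.0 Tris with Tween 20, gave Hill-fitted curves.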
Compound,Potency [1],"activity change, negative = inhibition [1]",Potency [2]
CO[C@@]12CC3[C@@H]([C@@H](O)[C@@H](OC(C)=O)C4[C@](C)(COC(C)=O)CCC[C@]34C)[C@@H](C)C1=CC(=O)O2 (some centres undefined),inactive,–,–
C[C@H](NCc1ccc(OCc2ccccc2F)cc1)C(N)=O,inactive,–,–
C=CC(C)(O)CC/C=C(\C)C(=O)OC1CC2(C(=O)O)CCC3(C)C(=CCC4C5(C)CCC(OC6OC(COC7OCC(O)C(O)C7O)C(O)C(OC7OCC(O)C(O)C7O)C6OC6OC(CO)C(O)C(O)C6OC6OCC(O)C(O)C6O)C(C)(C)C5CCC43C)C2CC1(C)C (centres undefined),–,-12.7% [at 19.1 µM],–
CCC(CC)n1ccc2c(C(=O)NCc3c(C)cc(C)[nH]c3=O)cc(C#N)cc21,inactive,–,inactive
CC(=O)NC(CCC(=O)O)C(=O)NCCc1ccc(O)cc1 (centres undefined),inactive,–,inactive
CC(C)(C)NCC(O)COc1cccc2c1CCCC2=O (centres undefined),inactive,–,inactive
CC(=O)OCC1=C[C@H](O)[C@@H]2C(C(=O)O)=CO[C@@H](O[C@@H]3O[C@H](CO)[C@@H](O)[C@H](O)[C@H]3O)[C@H]12,inactive,–,inactive
COc1ccc2c3c1O[C@H]1C[C@@H](O)C=C[C@@]31CCN(C)C2,inactive,–,inactive
C[C@@H]1C(=O)O[C@H]2CC34[C@H]5C[C@@H](C(C)(C)C)C36[C@@H](OC(=O)[C@@H]6O)O[C@@]4(C(=O)O5)[C@]21O (some centres undefined),inactive,–,inactive
COc1c(C)c(OCC=C(C)C)cc2c1C(=O)NC2=O,inactive,–,inactive
C=CC1(C)CC(OC(=O)C(=C)C(O)COC(C)=O)C(C(=C)C(=O)OC)C(O)C1C(=C)CO (centres undefined),inactive,–,inactive
